This note sets out measurements from PubChem BioAssay.

The structures appear in SMILES notation. Activity calls are given as the source filed them.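 How the source made its calls, unless noted: active means normalized viability below 100% at a tested concentration; inactive means the rest.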

Experiment [1] in a line: ovarian cancer cell viability with rucaparib, profiling panel, oncology-focused library, rucaparib conditional (AID 1508598). To be noted: patient-derived ovarian cancer cells, CellTiter-Glo viability, 144 h, stronger effect = lower value. (Cellular ATP, detected with luciferase, serves as a proxy for viable cell number.)
Experiment [2] in a line: sensitizers of A549 cells to miR-34 induction, primary screen, imaging, A549 dox-inducible miR-34, nuclei and caspase counts (AID 1347080;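 active means compounds whose cell count with miR-34 switched on is under 0.7 times the count with it off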). To be noted: A549 miR-34 inducible, Hoechst nuclei count, 48 h.
A short description of experiment [3]: survival rescue of mitochondrial mutant cells in low glucose, primary screen, MELAS cybrids, Rieske KO mouse fibroblasts, CellTiter-Glo (AID 1508586;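 active means mean z-score across replicates of 1.96 or higher in either the MELAS or the Rieske mutant cell line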;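 further: z relative to plate mean and SD of compound and empty wells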).
Setting [4] is: at 1.25 µM, OCI-C5x cells, with rucaparib 10 µM, 100% = cells with rucaparib alone.
The mark [5] stands for this setting: at 1.25 µM, OCI-C5x cells, without rucaparib.
[6] abbreviates: at 1.25 µM, OCI-P5x cells, with rucaparib 20 µM, 100% = cells with rucaparib alone.
Where [7] appears, read: at 1.25 µM, OCI-P5x cells, without rucaparib.
Setting [8] is: at 5 µM, OCI-C5x cells, with rucaparib 10 µM, 100% = cells with rucaparib alone.
The mark [9] stands for this setting: at 5 µM, OCI-C5x cells, without rucaparib.
Setting [10] is: at 5 µM, OCI-P5x cells, with rucaparib 20 µM, 100% = cells with rucaparib alone.
[11] abbreviates: at 5 µM, OCI-P5x cells, without rucaparib.
Where [12] appears, read: stronger effect = lower value, cell number ratio, induced over uninduced.
The mark [13] stands for this setting: measured here: relative caspase fold change +Dox/-Dox.
Where [14] appears, read: measured here: total cells with miR-34 induction, stronger effect = lower value.
Setting [15] is: measured here: total cells without miR-34 induction.
[16] abbreviates: MELAS cybrid survival, CellTiter-Glo 48 h, stronger effect = higher value.
The mark [17] stands for this setting: Rieske KO mouse fibroblast survival, CellTiter-Glo 72 h.
The mark [18] stands for this setting: at 0.000305 µM, OCI-C5x cells, with rucaparib 10 µM, 100% = cells with rucaparib alone.
[19] abbreviates: at 0.000305 µM, OCI-C5x cells, without rucaparib.
Setting [20] is: at 0.000305 µM, OCI-P5x cells, with rucaparib 20 µM, 100% = cells with rucaparib alone.
The mark [21] stands for this setting: at 0.000305 µM, OCI-P5x cells, without rucaparib.
The mark [22] stands for this setting: at 0.00122 µM, OCI-C5x cells, with rucaparib 10 µM, 100% = cells with rucaparib alone.
The mark [23] stands for this setting: at 0.00122 µM, OCI-C5x cells, without rucaparib.
The mark [24] stands for this setting: at 0.00122 µM, OCI-P5x cells, with rucaparib 20 µM, 100% = cells with rucaparib alone.
Setting [25] is: at 0.00122 µM, OCI-P5x cells, without rucaparib.
Setting [26] is: at 0.00488 µM, OCI-C5x cells, with rucaparib 10 µM, 100% = cells with rucaparib alone.
The mark [27] stands for this setting: at 0.00488 µM, OCI-C5x cells, without rucaparib.
[28] abbreviates: at 0.00488 µM, OCI-P5x cells, with rucaparib 20 µM, 100% = cells with rucaparib alone.
Setting [29] is: at 0.00488 µM, OCI-P5x cells, without rucaparib.
Setting [30] is: at 0.0195 µM, OCI-C5x cells, with rucaparib 10 µM, 100% = cells with rucaparib alone.
[31] abbreviates: at 0.0195 µM, OCI-C5x cells, without rucaparib.
The mark [32] stands for this setting: at 0.0195 µM, OCI-P5x cells, with rucaparib 20 µM, 100% = cells with rucaparib alone.
The mark [33] stands for this setting: at 0.0195 µM, OCI-P5x cells, without rucaparib.
The mark [34] stands for this setting: at 0.0781 µM, OCI-C5x cells, with rucaparib 10 µM, 100% = cells with rucaparib alone.
Where [35] appears, read: at 0.0781 µM, OCI-C5x cells, without rucaparib.
Setting [36] is: at 0.0781 µM, OCI-P5x cells, with rucaparib 20 µM, 100% = cells with rucaparib alone.
[37] abbreviates: at 0.0781 µM, OCI-P5x cells, without rucaparib.
[38] abbreviates: at 0.313 µM, OCI-C5x cells, with rucaparib 10 µM, 100% = cells with rucaparib alone.
Where [39] appears, read: at 0.313 µM, OCI-C5x cells, without rucaparib.
Setting [40] is: at 0.313 µM, OCI-P5x cells, with rucaparib 20 µM, 100% = cells with rucaparib alone.
The mark [41] stands for this setting: at 0.313 µM, OCI-P5x cells, without rucaparib.

In general, viability refers to a read-out of living cells in per cent, often relative to untreated cells. On to `CC(C)NCCCn1c(Sc2cc3c(cc2I)OCO3)nc2c(N)ncnc21`, for which the viability in experiment [1] (setting [4]) is 77.5% (active); in experiment [1] (setting [5]) it was 33.9% (active); in experiment [1] (setting [6]) it was 17.3% (active); in experiment [1] (setting [7]) it was 8.78% (active); in experiment [1] (setting [8]), 15.7% (active); in experiment [1] (setting [9]), 9.3% (active). Besides, the viability in experiment [1] (setting [10]) was 7.34% (active); in experiment [1] (setting [11]) it was 6.28% (active).
For the compound `COCC(=O)NCC=Cc1ccc2ncnc(Nc3ccc(Oc4ccc(C)nc4)c(C)c3)c2c1`, the fold change in experiment [2] (setting [12]) is 0.862 (inactive); in experiment [2] (setting [13]) it was 1.21. In addition, the cell count in experiment [2] (setting [14]) stood at 5970; in experiment [2] (setting [15]), 6930. The values for the z-score in experiment [3] (setting [16]) and in experiment [3] (setting [17]) were -0.531 (inactive) and 1.09, respectively.
Regarding `Cc1ccccc1CN1C2=NCCN2C(=O)C2=C1CCN(Cc1ccccc1)C2`, the fold change is 0.955 (inactive) in experiment [2] (setting [12]) and 0.31 in experiment [2] (setting [13]). The cell count came out at 8710 in experiment [2] (setting [14]) and 9120 in experiment [2] (setting [15]). The z-score was -0.516 (inactive) in experiment [3] (setting [16]) and 0.0586 in experiment [3] (setting [17]).
On to `CN(C)CCOc1ccc(-c2nc(-c3ccc4c(c3)CCC4=NO)c(-c3ccncc3)[nH]2)cc1`, for which the fold change in experiment [2] (setting [12]) was 0.921 (inactive); in experiment [2] (setting [13]) it was 1.04. Besides, the cell count amounted to 6630 in experiment [2] (setting [14]) and 7200 in experiment [2] (setting [15]). Also, the figures for the z-score in experiment [3] (setting [16]) and in experiment [3] (setting [17]) were -0.178 (inactive) and 0.963, respectively. Also, the viability in experiment [1] (setting [18]) is 124% (inactive); in experiment [1] (setting [19]), 144% (inactive); in experiment [1] (setting [20]) it was 72.5% (active); in experiment [1] (setting [21]), 88.8% (active); in experiment [1] (setting [22]), 121% (inactive); in experiment [1] (setting [23]), 132% (inactive). In addition, the viability in experiment [1] (setting [24]) was 70.7% (active); in experiment [1] (setting [25]) it was 68.7% (active); in experiment [1] (setting [26]) it was 121% (inactive); in experiment [1] (setting [27]), 153% (inactive); in experiment [1] (setting [28]), 70.2% (active); in experiment [1] (setting [29]) it was 74.7% (active). Also, the viability in experiment [1] (setting [30]) was 109% (inactive); in experiment [1] (setting [31]) it was 138% (inactive); in experiment [1] (setting [32]) it was 69.4% (active); in experiment [1] (setting [33]) it was 73.6% (active); in experiment [1] (setting [34]) it was 125% (inactive); in experiment [1] (setting [35]), 133% (inactive). The viability in experiment [1] (setting [36]) is 83.1% (active); in experiment [1] (setting [37]), 111% (inactive); in experiment [1] (setting [38]), 119% (inactive); in experiment [1] (setting [39]), 140% (inactive); in experiment [1] (setting [40]), 85.3% (active); in experiment [1] (setting [41]), 114% (inactive). Also, the viability is 120% (inactive) in experiment [1] (setting [4]); 153% (inactive) in experiment [1] (setting [5]); 78.5% (active) in experiment [1] (setting [6]); 108% (inactive) in experiment [1] (setting [7]); 136% (inactive) in experiment [1] (setting [8]); 187% (inactive) in experiment [1] (setting [9]). The viability is 1.04% (active) in experiment [1] (setting [10]) and 102% (inactive) in experiment [1] (setting [11]).
For the compound `Nc1nonc1C(=Nc1ccc(F)c(Cl)c1)NO`, the fold change in experiment [2] (setting [12]) was 0.862 (inactive); in experiment [2] (setting [13]), 0.685. The cell count in experiment [2] (setting [14]) was found to be 8500; in experiment [2] (setting [15]), 9860. Further, the z-score in experiment [3] (setting [16]) was -0.315 (inactive); in experiment [3] (setting [17]), 1.22. In addition, the viability was 127% (inactive) in experiment [1] (setting [18]); 108% (inactive) in experiment [1] (setting [19]); 87% (active) in experiment [1] (setting [20]); 92.2% (active) in experiment [1] (setting [21]); 121% (inactive) in experiment [1] (setting [22]); 110% (inactive) in experiment [1] (setting [23]). Also, the viability was 90.4% (active) in experiment [1] (setting [24]); 100% (active) in experiment [1] (setting [25]); 122% (inactive) in experiment [1] (setting [26]); 114% (inactive) in experiment [1] (setting [27]); 94% (active) in experiment [1] (setting [28]); 98% (active) in experiment [1] (setting [29]). For the same compound, the viability in experiment [1] (setting [30]) was 124% (inactive); in experiment [1] (setting [31]) it was 101% (inactive); in experiment [1] (setting [32]), 99.2% (active); in experiment [1] (setting [33]) it was 95.7% (active); in experiment [1] (setting [34]) it was 116% (inactive); in experiment [1] (setting [35]), 107% (inactive). In addition, the viability in experiment [1] (setting [36]) is 105% (inactive); in experiment [1] (setting [37]) it was 100% (active); in experiment [1] (setting [38]), 116% (inactive); in experiment [1] (setting [39]) it was 107% (inactive); in experiment [1] (setting [40]), 99.5% (active); in experiment [1] (setting [41]) it was 102% (inactive). For the same compound, the viability in experiment [1] (setting [4]) was 127% (inactive); in experiment [1] (setting [5]) it was 115% (inactive); in experiment [1] (setting [6]) it was 91.9% (active); in experiment [1] (setting [7]) it was 99.5% (active); in experiment [1] (setting [8]) it was 114% (inactive); in experiment [1] (setting [9]), 120% (inactive). Besides, the viability in experiment [1] (setting [10]) was 79% (active); in experiment [1] (setting [11]), 90.1% (active).
